Experiment [1] is described as follows: qHTS of pediatric cancer cell lines to identify multiple opportunities for drug repurposing: Primary screen for SJ-GBM2 cells (AID 1347091). Also: potency is read from the fitted curve at half-maximal effect.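 As to activity change, negative = cytotoxic: plate controls were DMSO neutral control for no effect and bortezomib for full effect.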 An outline of the steps:
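Cell viability, CellTiter-Glo luminescence; 500-1,000 cells/well, 8- or 11-point titration, 48 h compound exposure at 37 degrees C, 5% CO2. Controls: DMSO neutral, bortezomib 2.3 µM final as positive.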

A short description of experiment [2]: qHTS of pediatric cancer cell lines to identify multiple opportunities for drug repurposing: Primary screen for A673 cells (AID 1347092). Also: nearly all actives have a fitted effect of over 45% in size. Also: potency is read from the fitted curve at half-maximal effect. As to activity change, negative = cytotoxic: % is scaled to controls: 0 for no effect and ±100 for the full control effect. The method, boiled down: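 Titration-based qHTS on A673 cells: MIPE compounds spanned 11 points (0.78 nM to 46 µM final), NPC compounds 8 points (0.59 nM to 46 µM final). Viability after 48 h was measured by ATP luminescence.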
(In qHTS, concentration-response curves come from the screen itself.)

Experiment [3] is described as follows: qHTS of pediatric cancer cell lines to identify multiple opportunities for drug repurposing: Primary screen for SK-N-MC cells (AID 1347093). Also: potency is read from the fitted curve at half-maximal effect.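 As to activity change, negative = cytotoxic: series mostly up to about 46 µM; plate controls were DMSO neutral control for no effect and bortezomib for full effect.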 An outline of the steps: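 Metabolically active cells were quantified by ATP-dependent luminescence (CellTiter-Glo, 15 min at room temperature) following 48 h treatment. Cells had been plated at 500-1,000 per well and settled for 5 h beforehand.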

Experiment [4] in a line: qHTS of pediatric cancer cell lines to identify multiple opportunities for drug repurposing: Primary screen for NB-EBc1 cells (AID 1347095). Also: potency is read from the fitted curve at half-maximal effect.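 As to activity change, negative = cytotoxic: plate controls were DMSO neutral control for no effect and bortezomib for full effect.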 The method, boiled down:
(§1)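 Readout: CellTiter-Glo luminescence, 48 h treatment. Controls DMSO (neutral) and bortezomib 2.3 µM final (positive). Potency and efficacy taken from primary-screen concentration-response curves.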

Experiment [5] in a line: qHTS of pediatric cancer cell lines to identify multiple opportunities for drug repurposing: Primary screen for NB1643 cells (AID 1347099). Also: nearly all actives have a fitted effect of over 50% in size. Also: potency is read from the fitted curve at half-maximal effect.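 As to activity change, negative = cytotoxic: plate controls were DMSO neutral control for no effect and bortezomib positive control for full effect.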 An outline of the steps:
as §1

A short description of experiment [6]: qHTS of pediatric cancer cell lines to identify multiple opportunities for drug repurposing: Primary screen for LAN-5 cells (AID 1347100). Also: potency is read from the fitted curve at half-maximal effect.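 As to activity change, negative = cytotoxic: plate controls were DMSO neutral control for no effect and bortezomib positive control for full effect.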 The method, boiled down:
(§2)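 Cells (500-1,000/well) rested 5 h, then received compounds for 48 h; metabolically active cells were measured by CellTiter-Glo luminescence. Final concentrations spanned up to 46 µM (MIPE, 11-point) or 0.59 nM-46 µM (NPC, 8-point) in primary screens, 11-point in follow-ups.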

A short description of experiment [7]: qHTS of pediatric cancer cell lines to identify multiple opportunities for drug repurposing: Primary screen for BT-37 cells (AID 1347094).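 Also: series mostly up to about 57 µM; plate controls were DMSO for no effect and bortezomib for full effect.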 The method, boiled down: as §1
A short description of experiment [8]: qHTS of pediatric cancer cell lines to identify multiple opportunities for drug repurposing: Primary screen for U-2 OS cells (AID 1347096).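 Also: plate controls were DMSO wells for no effect and bortezomib positive control wells for full effect; nearly all actives have a fitted effect of over 50% in size.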 The method, boiled down: as §2
The nature of experiment [9]: qHTS of pediatric cancer cell lines to identify multiple opportunities for drug repurposing: Primary screen for SK-N-SH cells (AID 1347098). Also: % is scaled to controls: 0 for no effect and ±100 for the full control effect; nearly all actives have a fitted effect of over 65% in size. The method, boiled down:
as §2

A short description of experiment [10]: qHTS of pediatric cancer cell lines to identify multiple opportunities for drug repurposing: Primary screen for Saos-2 cells (AID 1347097). Also: % is scaled to controls: 0 for no effect and ±100 for the full control effect; nearly all actives have a fitted effect of over 40% in size. The method, boiled down: as §1

Inconclusive results are not listed. Values without a mark were called inactive. Active and inactive are the calls of the source. Calls follow the shape of the dose curve; as a rule, active = well fitted curve in the direction sought with a large enough effect; inconclusive = small, poorly fitted or top-dose-only effect, or another doubt; inactive = no such curve, though single readings can be large; an effect the other way counts as inactive or inconclusive.

Consider `CCCCC1C(=O)N(c2ccccc2)N(c2ccc(O)cc2)C1=O` (stereo not given), for which the Potency in experiment [1] is 10.6 µM (active); in experiment [2] it was 10.6 µM (active); in [3] it was 2.66 µM (active); in experiment [4], 2.99 µM (active); in [5], 6.68 µM (active); in [6] it was 5.96 µM (active).

Take `O=C(O)Cc1cccc(-c2cc(CCCCCCc3ccc(O[C@H]4O[C@H](CO)[C@@H](O)[C@H](O)[C@@H]4O)c(-c4cccc(CC(=O)O)c4)c3)ccc2O[C@H]2O[C@H](CO)[C@@H](O)[C@H](O)[C@@H]2O)c1`: the activity change, negative = cytotoxic was 18.6% [at 0.597 µM] in experiment [1]; 10.8% [at 0.597 µM] in experiment [2]; -8.23% [at 0.597 µM] in experiment [3]; 12.8% [at 0.745 µM] in [7]; 9.49% [at 0.597 µM] in experiment [4]; 2.96% [at 0.597 µM] in experiment [8]. The activity change, negative = cytotoxic in [9] is -3.64% [at 0.741 µM]; in [5] it was 1.92% [at 0.597 µM]; in [6], 9.16% [at 0.597 µM].

For the compound `c1ccc2sc(SN3CCOCC3)nc2c1`, the Potency result in [1], in experiment [2], in experiment [3], in [7], in experiment [4] and in experiment [8] was “inactive” in each case. In addition, the Potency entry in experiment [10], in [9], in [5] and in [6] was “inactive” throughout.

Turning to `O=C(O)/C=C\C(=O)O`, the Potency result in [1], in [2], in [3], in experiment [7], in experiment [4] and in experiment [8] was “inactive” in each case. Further, the Potency result in [9], in [5] and in [6] was “inactive” throughout.

For `O=C(/C=C/c1ccccc1)NCCO`, the Potency result in experiment [1], in [2], in experiment [3], in experiment [7], in experiment [4] and in experiment [8] was “inactive” each time. The Potency entry in [9], in [5] and in experiment [6] was “inactive” throughout.

For the compound `O=C(OCc1ccccc1)c1ccccc1`, the Potency result in experiment [1], in [2], in [3], in [7], in [4] and in experiment [8] was “inactive” each time. In addition, the Potency result in experiment [9], in [5] and in experiment [6] was “inactive” throughout.

For the compound `CC1(C)S[C@@H]2[C@H](NC(=O)[C@H](N)c3ccccc3)C(=O)N2[C@H]1C(=O)O`, the Potency entry in [1], in experiment [2], in [3], in experiment [7], in experiment [4] and in experiment [8] was “inactive” each time. Further, the Potency entry in [10], in [9], in experiment [5] and in [6] was “inactive” throughout.

In the case of `Cc1[nH]cnc1CN1CCc2c(c3ccccc3n2C)C1=O`, the Potency entry in experiment [1], in [2], in [3], in experiment [7], in [4] and in experiment [8] was “inactive” throughout. Moreover, the Potency entry in experiment [9], in experiment [5] and in [6] was “inactive” in each case.

Take `CCCCCCCCCCCC(=O)[O][Sn]([CH2]CCC)([CH2]CCC)[O]C(=O)CCCCCCCCCCC`: the Potency entry in [1], in [2], in [3], in [7], in experiment [4] and in experiment [8] was “inactive” each time. Further, the Potency result in [10], in experiment [9], in [5] and in experiment [6] was “inactive” each time.

In the case of `CO[C@@]1(NC(=O)Cc2cccs2)C(=O)N2C(C(=O)O)=C(COC(N)=O)CS[C@@H]21`, the Potency entry in experiment [1], in [3], in [7], in experiment [4], in experiment [8] and in [10] was “inactive” in each case. In addition, the Potency entry in [9], in experiment [5] and in experiment [6] was “inactive” in each case.

For `Nc1ccc(O)c(C(=O)O)c1`, the Potency result in experiment [1], in [2], in [3], in experiment [7], in [4] and in experiment [8] was “inactive” each time. Besides, the Potency result in experiment [9], in [5] and in experiment [6] was “inactive” in each case.

Turning to `Cc1ccc(C(=O)c2ccc(CC(=O)O)n2C)cc1`, the Potency entry in [1], in [2], in [3], in experiment [7], in experiment [4] and in [8] was “inactive” in each case. Besides, the Potency entry in experiment [10], in experiment [9], in experiment [5] and in [6] was “inactive” in each case.

On to `O=C(O)Cc1ccc(-c2ccccc2)cc1`, for which the Potency entry in experiment [1], in experiment [2], in [3], in [7], in [4] and in experiment [8] was “inactive” each time. For the same compound, the Potency result in experiment [9], in experiment [5] and in experiment [6] was “inactive” throughout.

Turning to `O=C(O)Cc1ccc2c(c1)C(=O)c1ccccc1CO2`, the Potency result in experiment [1], in experiment [2], in experiment [3], in experiment [7], in [4] and in [8] was “inactive” each time. In addition, the Potency result in [10], in [9], in experiment [5] and in experiment [6] was “inactive” each time.

On to `NC(=O)C(c1ccccc1)(c1ccccc1)[C@@H]1CCN(CCc2ccc3c(c2)CCO3)C1`, for which the Potency entry in experiment [1], in experiment [2], in experiment [3], in [7], in experiment [8] and in experiment [9] was “inactive” throughout. Moreover, the Potency entry in experiment [5] and in experiment [6] was “inactive” each time.

For the compound `CCOC(=O)c1ccccc1O`, the Potency result in [1], in experiment [3], in [7], in experiment [4], in experiment [8] and in [10] was “inactive” throughout. The Potency result in [9], in experiment [5] and in experiment [6] was “inactive” each time. The Potency in experiment [2] was 0.001 µM (active).

As for `Nc1ccc(C(=O)O)c(O)c1`, the Potency result in experiment [1], in experiment [2], in experiment [3], in [7], in experiment [4] and in experiment [8] was “inactive” throughout. Further, the Potency entry in experiment [9], in experiment [5] and in [6] was “inactive” each time.

Values taken from PubChem BioAssay (NCATS).
